# From PubChem BioAssay (EPA / NIEHS)
# Values joined by “and” are separate entries in the source; they are usually repeats but may differ in a detail not shown here. Equal values may be shown once. Some structures have more than one record in an assay (separate samples or runs), and their calls can disagree. Active and inactive are the calls of the source. Rule for the calls: active = hit-call score of the fitted dose curve at least 0.9, where 1 is the maximum; inactive = score below 0.9.
# Assay: CCTE_Shafer_MEA_acute_network_burst_percentage: CCTE's Neural Acute Assay for Percentage of Network Bursts, Shafer Lab (AID 2284022);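 note: curves fitted for loss so actives lower network burst percentage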
# Protocol: CCTE_Shafer_MEA_acute assay is conducted using Axion Biosystems 48 well microelectrode array (MEA) plates and Maestro recording system. Each well of the MEA plate contains a grid of 16 microelectrodes embedded in the culture surface. Electrically active cells, such as neurons, can be cultured over the electrodes, and electrical activity in these cells can be recorded extracellularly. The spontaneous firing of neurons is captured from each electrode on a microsecond timescale providing both temporally and spatially precise data. […] The CCTE_Shafer_MEA_acute assay uses primary cultures of rat cortical neurons. As these cultures mature over time, neural networks develop functional activity and form cohesive networks in which electrical activity can be highly coordinated. Baseline 40-minute recordings are made on days post-plating 13 or 15, followed by a secondary 40-minute recording after chemical exposure.CCTE_Shafer_MEA_acute_network_burst_percentage is a component of the CCTE_Shafer_MEA_acute assay. It measures the percent of spikes (action potential firings) in network bursts (temporally-clustered groups of spikes across multiple electrodes) as the number of spikes occuring in network bursts divided by the total number of spikes during a recording in a microelectrode array (MEA) using Axion Biosystems Maestro 768 channel amplifier with the AxIS adaptive spike detector. The recordings before and after chemical treatment are used to calculate a percent change in the network burst percentage in each well.Data from the assay component CCTE_Shafer_MEA_acute_network_burst_percentage was analyzed into 1 assay endpoint. This assay endpoint, CCTE_Shafer_MEA_acute_network_burst_percentage, was analyzed in the negative analysis fitting direction relative to DMSO as the negative control and baseline of activity. Using a type of functional reporter, gain or loss-of-signal activity can be used to understand electrical activity.
# Spontaneous activity in the cortical cultures was recorded using an Axion Biosystems Maestro 768 channel amplifier and Axion Integrated Studios (AxIS) v1.8 (or later) software. The amplifier recorded from all channels simultaneously (gain = 1200 x; sampling rate = 12.5 kHz/channel): raw signals were filtered with a Butterworth band-pass filter (300-5000 Hz), which filters out slower local field potentials leaving only fast potentials, i.e., "spikes", arising from extracellular currents associated with action potentials (Pine 2006; Wheeler and Nam 2011). On-line spike detection of filtered signals was conducted with the AxIS adaptive spike detector, using a threshold of 8x the root mean squared (rms) noise on each channel. Any electrodes with rms noise levels greater than 5 uV were grounded (e.g., no data were recorded). Once grounded, an electrode was grounded for the duration of the experiment. All recordings were conducted at 37 C. Wells were deemed usable if on the day of the exposure >/= 10 electrodes were active (defined as >/= 5 spikes/min). On DIV 13 or 15, a minimum of three wells from one cortical culture preparation were treated with each compound (0.03-40 uM). Prior to recording baseline activity, each mwMEA plate was placed in the Maestro at 37 C and allowed to sit for 20 min while firing rates stabilized. Baseline activity (40 min) was recorded before the addition of each compound. An additional 40 min of spontaneous activity was recorded in the presence of each compound. Changes in network parameters relative to baseline were assessed following compound treatment.
Compound,AC50,outcome
N#Cc1c(Cl)c(Cl)c(Cl)c(C#N)c1Cl,7.17 µM (active),
O=C1c2ccccc2C(=O)N1SC(Cl)(Cl)Cl,28.8 µM (active),
CC(C)N(C(=O)COc1nnc(C(F)(F)F)s1)c1ccc(F)cc1,5 µM (active),inactive
O=S(=O)(O)C(F)(F)C(F)(F)C(F)(F)C(F)(F)C(F)(F)C(F)(F)C(F)(F)C(F)(F)F,,inactive
CCC(C)Nc1c([N+](=O)[O-])cc(C(C)(C)C)cc1[N+](=O)[O-] (centres undefined),,inactive
CC[C@H](C)[C@H]1O[C@]2(C=C[C@@H]1C)C[C@@H]1C[C@@H](C/C=C(\C)[C@@H](O[C@H]3C[C@H](OC)[C@@H](O[C@H]4C[C@H](OC)[C@@H](O)[C@H](C)O4)[C@H](C)O3)[C@@H](C)/C=C/C=C3\CO[C@@H]4[C@H](O)C(C)=C[C@@H](C(=O)O1)[C@]34O)O2 (tested in a mixture with another compound),,inactive
CNC(=O)/C=C(\C)OP(=O)(OC)OC,,inactive
O=C(O)CCCOc1ccc(Cl)cc1Cl,,inactive
CC(C)OC(=O)Nc1cccc(Cl)c1,20 µM (active),
Oc1cc(Cl)ccc1Oc1ccc(Cl)cc1Cl,5 µM (active),
CCCN(CCOc1c(Cl)cc(Cl)cc1Cl)C(=O)n1ccnc1,,inactive
Clc1ccccc1-c1nnc(-c2ccccc2Cl)nn1,,inactive
O=S1OCC2C(CO1)C1(Cl)C(Cl)=C(Cl)C2(Cl)C1(Cl)Cl (centres undefined),24.4 µM (active),inactive
CCC(C)(C)C(=O)OC1=C(c2ccc(Cl)cc2Cl)C(=O)OC12CCCCC2,,inactive
COP(=S)(OC)Oc1ccc(SC)c(C)c1,,inactive
CC1(C)C(C=C(Cl)Cl)C1C(=O)OC(C#N)c1ccc(F)c(Oc2ccccc2)c1 (centres undefined),171 nM (active) and 612 nM (active),
N#CN,,inactive
O=[N+]([O-])/N=C1\NCCN1Cc1ccc(Cl)nc1,,inactive
CNC(=O)CSP(=S)(OC)OC,,inactive
CCCN(CCC)c1c([N+](=O)[O-])cc(C(F)(F)F)cc1[N+](=O)[O-],20 µM (active),
C[C@H]1[C@H](c2ccc(Cl)cc2)SC(=O)N1C(=O)NC1CCCCC1,,inactive
Oc1ccc(Cl)cc1Cc1ccccc1,5.05 µM (active),
